PubChem BioAssay (NCI)
Compounds without any hit were thinned out: in the full panel of roughly 79,000, 15% have a hit. Calls of active or inactive are those of the source. Rule as the data show it: active = growth inhibition above about 70%; inactive = the rest.

Columns and labels:
[1] = NCI Yeast Anticancer Drug Screen. Data for the rad52 strain (AID 147);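 also: 0% = growth of vehicle-treated control cultures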; details: S. cerevisiae rad52 mutant growth inhibition, stronger effect = higher value
Procedure, shortened: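 Measured: yeast growth inhibition. System: strain with a defined DNA damage repair alteration. Reference: vehicle-treated control cultures.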

[2] = NCI Yeast Anticancer Drug Screen. Data for the wt1 strain (AID 149);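 also: 0% = growth of vehicle-treated wt1 cultures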; details: S. cerevisiae wt1 strain (SPY 50644) growth inhibition, stronger effect = higher value
Procedure, shortened: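 Using yeast strain wt1, compound-induced growth inhibition was determined against vehicle-treated cultures.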

[3] = NCI Yeast Anticancer Drug Screen. Data for the rad50EPP+ strain (AID 151);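 also: 0% = growth of vehicle-treated control cultures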; details: S. cerevisiae rad50 mutant strain, stronger effect = higher value
Procedure, shortened: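 One strain with a rad50 alteration (rad50EPP+) was compound-treated, its growth then compared to that of vehicle controls.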

[4] = NCI Yeast Anticancer Drug Screen. Data for the rad50 strain (AID 155);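 also: 0% = growth of vehicle-only cultures of the same strain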; details: S. cerevisiae rad50 strain growth inhibition, stronger effect = higher value
Procedure, shortened: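 Relative growth inhibition (compound vs vehicle) was measured in yeast with a defined repair-gene alteration.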

[5] = NCI Yeast Anticancer Drug Screen. Data for the mec2-1 strain (AID 157); details: S. cerevisiae mec2-1 strain, stronger effect = higher value
Procedure, shortened: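 Test agents were screened against the mec2-1 yeast strain, with defined DNA repair or cell cycle alteration. Growth was scored as inhibition against vehicle-only controls.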

[6] = NCI Yeast Anticancer Drug Screen. Data for the rad14 strain (AID 159);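 also: 0% = growth of vehicle-treated control cultures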; details: S. cerevisiae rad14 strain growth inhibition, stronger effect = higher value
Procedure, shortened: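 Screen for anticancer potential: a yeast strain altered in DNA damage repair is grown with compound, and reduced growth is quantified against vehicle controls.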

[7] = NCI Yeast Anticancer Drug Screen. Data for the sgs1 mgt1 strain (AID 161);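 also: 0% = growth of cultures given vehicle only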; details: S. cerevisiae sgs1 mgt1 strain, stronger effect = higher value
Procedure, shortened: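 Mutant yeast exposed to compound; growth scored against vehicle-only wells.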

[8] = NCI Yeast Anticancer Drug Screen. Data for the CLN2oe strain (AID 163);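 also: 0% = growth of vehicle-only control cultures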; details: S. cerevisiae CLN2oe strain, stronger effect = higher value
Procedure, shortened: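 Here, growth inhibition in a cell-cycle-altered yeast strain after compound exposure was quantified against vehicle control growth.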

[9] = NCI Yeast Anticancer Drug Screen. Data for the cln2 rad14 strain (AID 165);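 also: 0% = growth equal to vehicle treated cultures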; details: S. cerevisiae cln2 rad14 strain, stronger effect = higher value
Procedure, shortened: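 Growth of compound-exposed yeast (cln2 rad14 genotype) measured and expressed as inhibition relative to vehicle.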

[10] = NCI Yeast Anticancer Drug Screen. Data for the bub3 strain (AID 167); details: S. cerevisiae bub3 mutant strain, stronger effect = higher value
Procedure, shortened: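 Screening used yeast with an engineered genetic alteration affecting cell cycle control. Compound-exposed cultures were compared with vehicle cultures, and reduced growth was taken as inhibition.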

[11] = NCI Yeast Anticancer Drug Screen. Data for the wt2 strain (AID 169);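 also: 0% = growth of vehicle-treated yeast cultures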; details: S. cerevisiae wt2 strain growth inhibition, stronger effect = higher value
Procedure, shortened: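 Genetically defined yeast strains from a DNA-repair/cell-cycle panel were used. Compound-exposed yeast growth was measured, and the inhibition was calculated relative to vehicle treatment.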

[12] = NCI Yeast Anticancer Drug Screen. Data for the mlh1 strain (AID 171);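 also: 0% = growth of vehicle-treated control cultures of the same strain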; details: S. cerevisiae mlh1 strain growth inhibition, stronger effect = higher value
Procedure, shortened: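 Here the genetically defined yeast mutant is grown with each compound, and the extent to which its growth falls below that of vehicle-exposed cells is reported.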

[13] = NCI Yeast Anticancer Drug Screen. Data for the sgs1 strain (AID 173);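 also: 0% = growth of vehicle-only control cultures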; details: S. cerevisiae sgs1 mutant, stronger effect = higher value
Procedure, shortened: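 Relative growth inhibition, referenced to vehicle, was determined in a yeast strain with a defined alteration affecting DNA damage repair or cell cycle control after compound exposure.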

[14] = NCI Yeast Anticancer Drug Screen. Data for the rad18 strain (AID 177); details: S. cerevisiae rad18 mutant growth inhibition, stronger effect = higher value
Procedure, shortened: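 Screen uses a yeast strain with a defined lesion in DNA damage repair; compound effect is read as loss of growth compared to untreated vehicle cultures.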

[15] = at 5.0 µM (retest, dose inferred, filed as 0.5)
[16] = at 50.0 µM (retest, dose inferred, filed as 5.0)

Measured: growth inhibition

O=[N+]([O-])c1c(/C=N/Nc2ccccc2)oc(-c2ccc3c(c2)OCO3)c1-c1ccc2c(c1)OCO2
active: [1]; at 100.0 µM 88% | [4]; [15] 88% | [4]; [16] 88% | [4]; at 50.0 µM 80.3% | [4]; at 100.0 µM 86% | [5]; at 50.0 µM 88.2% | [5]; at 100.0 µM 81% | [6]; at 100.0 µM 91% | [7]; [15] 87% | [7]; [16] 87% | [7]; at 50.0 µM 83% | [8]; at 100.0 µM 77% | [9]; at 50.0 µM 86.8% | [10]; at 50.0 µM 82.5% | [11]; at 100.0 µM 88% | [12]; at 100.0 µM 73% | [13]; at 100.0 µM 89% | [14]; at 100.0 µM 87%
inactive: [1]; at 1.2 µM 0% | [1]; at 3.7 µM 6% | [1]; at 11.0 µM 20% | [1]; at 33.0 µM 67% | [2]; at 1.2 µM -1% | [2]; at 3.7 µM 0% | [2]; at 11.0 µM -1% | [2]; at 33.0 µM 19% | [2]; at 100.0 µM 62% | [3]; at 1.2 µM -4% | [3]; at 3.7 µM 1% | [3]; at 11.0 µM 11% | [3]; at 33.0 µM 31% | [3]; at 100.0 µM 46% | [4]; at 1.2 µM -1% | [4]; at 3.7 µM 2% | [4]; at 11.0 µM 7% | [4]; at 33.0 µM 56% | [5]; at 1.2 µM 0% | [5]; at 3.7 µM 0% | [5]; [15] 8% | [5]; at 11.0 µM 8% | [5]; at 33.0 µM 37% | [5]; [16] 8% | [6]; at 1.2 µM 0% | [6]; at 3.7 µM -2% | [6]; at 11.0 µM 2% | [6]; at 33.0 µM 20% | [8]; at 1.2 µM -1% | [8]; at 3.7 µM 4% | [8]; at 11.0 µM 9% | [8]; at 33.0 µM 46% | [9]; [15] -17% | [9]; [16] -17% | [10]; at 1.2 µM -9% | [10]; at 3.7 µM -8% | [10]; [15] -21% | [10]; at 11.0 µM 8% | [10]; at 33.0 µM 39% | [10]; [16] -21% | [10]; at 100.0 µM 60% | [11]; at 1.2 µM 0% | [11]; at 3.7 µM 1% | [11]; at 11.0 µM 5% | [11]; at 33.0 µM 44% | [12]; at 1.2 µM -3% | [12]; at 3.7 µM -2% | [12]; at 11.0 µM 3% | [12]; at 33.0 µM 36% | [13]; at 1.2 µM -2% | [13]; at 3.7 µM -2% | [13]; at 11.0 µM 7% | [13]; at 33.0 µM 65% | [14]; at 1.2 µM -8% | [14]; at 3.7 µM -5% | [14]; at 11.0 µM 8% | [14]; at 33.0 µM 69%
